The supplement of paper PMC11732987, “Enantioselective OTUD7B fragment discovery through chemoproteomics screening and high-throughput optimisation” (Communications Chemistry, 2025)

How the values were obtained:
Assay in all cases: log2 ratio of Biotin-Ahx-Ub-VS probe labelling (compound/DMSO); higher = less target engagement, active = hit call of the paper (q ≤ 0.05, log2 ratio ≤ -1)
Conditions in all cases: treatment time: 3 h
[1] = compound: CCC1N(CCc2sccc12)C(=O)CCl
Summary of the method: (§1)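 HEK293T lysate (495 µg per sample, in Tris/CHAPS/IGEPAL buffer with protease inhibitors) was exposed in triplicate to compound at 50 or 200 µM, or to DMSO, for 3 h, then to Biotin-Ahx-Ub-VS (0.5 µM final) for 1 h. The labelled DUBs were enriched on NeutrAvidin, digested with LysC and trypsin, and analysed by diaPASEF LC-MS/MS. Average base-two log ratios of compound over DMSO came from median-normalised label-free quantities by unpaired t-test. Only proteins with at least 2 unique peptides were used.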

[2] = compound: CN1c2ccccc2C(CS1(=O)=O)NC(=O)CCl
Summary of the method: as §1

[3] = compound: Cl.ClCC(=O)N1CCc2ncncc2C1
Summary of the method: as §1

[4] = compound: Cl.Cn1ncc2C(CCCc12)NC(=O)CCl
Summary of the method: as §1

[5] = compound: ClCC(=O)NC1CCOc2ccccc12
Summary of the method: as §1

[6] = compound: ClCC(=O)NC1CCCc2ccccc12
Summary of the method: (§2)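 In triplicate, 495 µg portions of HEK293T lysate in Tris/CHAPS/IGEPAL buffer with protease inhibitors received compound across a concentration series or vehicle for 3 h, followed by 1 h with 0.5 µM final Biotin-Ahx-Ub-VS. After NeutrAvidin enrichment and LysC/trypsin digestion, the labelled deubiquitinases were measured by diaPASEF LC-MS/MS and quantified label-free in Spectronaut with global-median normalisation. Each value is an average compound-to-vehicle ratio from an unpaired t-test, expressed as log2 and restricted to proteins having two or more unique peptides.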

[7] = compound: ClCC(=O)N[C@@H]1CCCc2ccccc12
Summary of the method: as §2

[8] = compound: ClCC(=O)N[C@H]1CCCc2ccccc12
Summary of the method: as §2

[9] = compound: CCC1N(CCc2cc(OC)c(Cl)cc12)C(=O)CCl
Summary of the method: as §1

[10] = compound: CCCC1N(CCc2cc(OC)c(OC)cc12)C(=O)CCl
Summary of the method: as §1

[11] = compound: CN(Cc1cccc(Br)c1)C(=O)CCl
Summary of the method: as §1

[12] = compound: CN(Cc1cccc(OCc2ccccc2C)c1)C(=O)CCl
Summary of the method: as §1

[13] = compound: CN(Cc1ccccc1)C(=O)CCl
Summary of the method: as §1

[14] = compound: COc1ccc(CN(C)C(=O)CCl)cc1
Summary of the method: as §1

[15] = compound: COc1cccc(CN(CCCc2ccccc2)C(=O)CCl)c1
Summary of the method: as §1

[16] = compound: ClCC(=O)N1CCc2cc(Cl)c(Cl)cc2C1
Summary of the method: as §1

[17] = compound: ClCC(=O)N1CCc2nc(ncc2C1)-c1ccccc1
Summary of the method: as §1

[18] = compound: ClCC(=O)N1CCc2nocc2C1
Summary of the method: as §1

[19] = compound: ClCC(=O)N1CCc2scc(Br)c2C1
Summary of the method: as §1

[20] = compound: ClCC(=O)NC(C1CCCC1)c1cccs1
Summary of the method: as §1

Measured: log2 ratio of Biotin-Ahx-Ub-VS probe labelling

USP16 (UniProt Q9Y5T5)
Sequence of UniProt Q9Y5T5 (Q9Y5T5 whole entry, looked up): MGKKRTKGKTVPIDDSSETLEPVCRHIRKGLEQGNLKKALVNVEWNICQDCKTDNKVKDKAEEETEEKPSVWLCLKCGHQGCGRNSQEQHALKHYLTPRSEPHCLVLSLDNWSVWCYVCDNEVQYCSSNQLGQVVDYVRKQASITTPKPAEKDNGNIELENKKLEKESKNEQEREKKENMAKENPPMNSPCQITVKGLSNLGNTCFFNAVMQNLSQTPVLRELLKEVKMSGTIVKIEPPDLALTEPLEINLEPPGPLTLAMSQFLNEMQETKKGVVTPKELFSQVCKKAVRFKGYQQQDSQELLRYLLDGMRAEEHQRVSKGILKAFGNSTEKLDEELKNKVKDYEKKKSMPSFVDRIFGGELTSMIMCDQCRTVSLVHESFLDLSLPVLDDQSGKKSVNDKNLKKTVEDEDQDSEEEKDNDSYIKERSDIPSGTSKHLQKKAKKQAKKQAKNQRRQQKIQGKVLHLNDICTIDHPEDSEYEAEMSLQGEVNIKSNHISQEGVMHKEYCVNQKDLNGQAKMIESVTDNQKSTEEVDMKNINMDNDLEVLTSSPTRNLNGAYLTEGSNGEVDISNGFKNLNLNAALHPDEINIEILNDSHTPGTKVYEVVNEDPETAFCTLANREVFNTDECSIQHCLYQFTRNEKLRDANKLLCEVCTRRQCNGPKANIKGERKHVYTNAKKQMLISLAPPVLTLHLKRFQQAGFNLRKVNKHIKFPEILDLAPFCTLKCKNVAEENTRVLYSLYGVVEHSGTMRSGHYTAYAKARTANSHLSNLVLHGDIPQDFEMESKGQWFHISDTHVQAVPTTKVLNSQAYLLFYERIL
active: [11]; compound concentration: 200uM -1.27 | [17]; compound concentration: 200uM -1.62
inactive: [1]; compound concentration: 50uM -0.0823 | [1]; compound concentration: 200uM -0.556 | [2]; compound concentration: 50uM -0.113 | [2]; compound concentration: 200uM -0.275 | [3]; compound concentration: 50uM 0.0401 | [3]; compound concentration: 200uM -0.748 | [4]; compound concentration: 50uM -0.209 | [4]; compound concentration: 200uM -0.00919 | [5]; compound concentration: 50uM -0.0288 | [5]; compound concentration: 200uM -0.558 | [6]; compound concentration: 0.78uM -0.182 | [6]; compound concentration: 1.56uM -0.165 | [6]; compound concentration: 3.13uM -0.0224 | [6]; compound concentration: 6.25uM -0.111 | [6]; compound concentration: 12.5uM -0.299 | [6]; compound concentration: 25uM -0.0714 | [6]; compound concentration: 50uM -0.0894 | [6]; compound concentration: 100uM -0.233 | [6]; compound concentration: 200uM -0.491 | [7]; compound concentration: 0.78uM -0.0997 | [7]; compound concentration: 1.56uM -0.0515 | [7]; compound concentration: 3.13uM -0.248 | [7]; compound concentration: 6.25uM -0.0769 | [7]; compound concentration: 12.5uM -0.00208 | [7]; compound concentration: 25uM -0.0915 | [7]; compound concentration: 50uM -0.387 | [7]; compound concentration: 100uM -0.167 | [7]; compound concentration: 200uM -0.479 | [8]; compound concentration: 0.78uM -0.177 | [8]; compound concentration: 1.56uM -0.318 | [8]; compound concentration: 3.13uM 0.0709 | [8]; compound concentration: 6.25uM -0.00683 | [8]; compound concentration: 12.5uM -0.0549 | [8]; compound concentration: 25uM 0.0133 | [8]; compound concentration: 50uM 0.0578 | [8]; compound concentration: 100uM -0.181 | [8]; compound concentration: 200uM -0.253 | [9]; compound concentration: 50uM -0.285 | [9]; compound concentration: 200uM -0.652 | [10]; compound concentration: 50uM -0.265 | [10]; compound concentration: 200uM -0.972 | [11]; compound concentration: 50uM -0.307 | [12]; compound concentration: 50uM -0.495 | [12]; compound concentration: 200uM -0.496 | [13]; compound concentration: 50uM -0.434 | [13]; compound concentration: 200uM -0.669 | [14]; compound concentration: 50uM -0.00981 | [14]; compound concentration: 200uM -0.105 | [15]; compound concentration: 50uM -0.312 | [15]; compound concentration: 200uM -0.936 | [16]; compound concentration: 50uM -0.694 | [16]; compound concentration: 200uM -0.189 | [17]; compound concentration: 50uM -0.0935 | [18]; compound concentration: 50uM -0.0383 | [18]; compound concentration: 200uM -0.326 | [19]; compound concentration: 50uM -0.507 | [19]; compound concentration: 200uM 0.00388 | [20]; compound concentration: 50uM -0.325 | [20]; compound concentration: 200uM -0.246

UniProt Q9P2H5
Sequence of UniProt Q9P2H5 (Q9P2H5 whole entry): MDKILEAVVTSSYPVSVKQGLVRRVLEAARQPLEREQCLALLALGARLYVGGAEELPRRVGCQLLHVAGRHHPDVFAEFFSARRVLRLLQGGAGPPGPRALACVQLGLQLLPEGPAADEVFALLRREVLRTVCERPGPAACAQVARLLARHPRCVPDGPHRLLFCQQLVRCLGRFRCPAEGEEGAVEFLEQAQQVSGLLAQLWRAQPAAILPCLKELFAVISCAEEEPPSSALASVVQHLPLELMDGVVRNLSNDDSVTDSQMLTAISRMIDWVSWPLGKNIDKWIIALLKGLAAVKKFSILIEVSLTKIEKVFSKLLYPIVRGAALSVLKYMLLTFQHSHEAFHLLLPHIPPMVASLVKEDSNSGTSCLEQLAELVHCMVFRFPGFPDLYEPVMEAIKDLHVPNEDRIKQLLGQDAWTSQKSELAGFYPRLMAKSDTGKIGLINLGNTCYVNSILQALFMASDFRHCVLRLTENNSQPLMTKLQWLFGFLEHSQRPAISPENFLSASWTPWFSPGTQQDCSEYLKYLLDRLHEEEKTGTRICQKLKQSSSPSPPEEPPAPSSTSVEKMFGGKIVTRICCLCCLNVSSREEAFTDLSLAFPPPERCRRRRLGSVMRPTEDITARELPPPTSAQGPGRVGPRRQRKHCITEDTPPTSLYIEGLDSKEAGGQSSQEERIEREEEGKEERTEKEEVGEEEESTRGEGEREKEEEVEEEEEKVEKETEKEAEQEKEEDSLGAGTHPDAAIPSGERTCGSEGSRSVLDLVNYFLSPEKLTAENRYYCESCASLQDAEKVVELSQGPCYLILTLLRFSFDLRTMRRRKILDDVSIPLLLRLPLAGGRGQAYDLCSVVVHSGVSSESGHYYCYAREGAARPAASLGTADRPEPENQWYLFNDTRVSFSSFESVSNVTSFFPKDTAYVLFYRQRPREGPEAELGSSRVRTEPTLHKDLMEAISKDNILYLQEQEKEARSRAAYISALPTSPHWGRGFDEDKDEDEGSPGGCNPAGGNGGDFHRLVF
inactive: [1]; compound concentration: 50uM -0.0377 | [1]; compound concentration: 200uM 0.00874 | [2]; compound concentration: 50uM -0.392 | [2]; compound concentration: 200uM -0.0291 | [3]; compound concentration: 50uM -0.175 | [3]; compound concentration: 200uM -0.43 | [4]; compound concentration: 50uM 0.0391 | [4]; compound concentration: 200uM 0.177 | [5]; compound concentration: 50uM -0.286 | [5]; compound concentration: 200uM -0.188 | [6]; compound concentration: 0.78uM -0.0934 | [6]; compound concentration: 1.56uM -0.117 | [6]; compound concentration: 3.13uM -0.133 | [6]; compound concentration: 6.25uM -0.0237 | [6]; compound concentration: 12.5uM -0.00833 | [6]; compound concentration: 25uM -0.293 | [6]; compound concentration: 50uM -0.0682 | [6]; compound concentration: 100uM -0.133 | [6]; compound concentration: 200uM -0.168 | [7]; compound concentration: 0.78uM -0.164 | [7]; compound concentration: 1.56uM -0.0308 | [7]; compound concentration: 3.13uM -0.0316 | [7]; compound concentration: 6.25uM -0.151 | [7]; compound concentration: 12.5uM -0.2 | [7]; compound concentration: 25uM -0.0579 | [7]; compound concentration: 50uM 0.05 | [7]; compound concentration: 100uM -0.00994 | [7]; compound concentration: 200uM -0.0974 | [8]; compound concentration: 0.78uM 0.0582 | [8]; compound concentration: 1.56uM -0.146 | [8]; compound concentration: 3.13uM -0.121 | [8]; compound concentration: 6.25uM -0.0964 | [8]; compound concentration: 12.5uM -0.172 | [8]; compound concentration: 25uM -0.164 | [8]; compound concentration: 50uM -0.0898 | [8]; compound concentration: 100uM -0.0993 | [8]; compound concentration: 200uM 0.0345 | [9]; compound concentration: 50uM 0.132 | [9]; compound concentration: 200uM -0.452 | [10]; compound concentration: 50uM -0.52 | [10]; compound concentration: 200uM -0.532 | [11]; compound concentration: 50uM 0.0586 | [11]; compound concentration: 200uM -0.355 | [12]; compound concentration: 50uM -0.626 | [12]; compound concentration: 200uM -0.327 | [13]; compound concentration: 50uM -0.0969 | [13]; compound concentration: 200uM -0.154 | [14]; compound concentration: 50uM -0.301 | [14]; compound concentration: 200uM -0.182 | [15]; compound concentration: 50uM -0.114 | [15]; compound concentration: 200uM -0.29 | [16]; compound concentration: 50uM -0.263 | [16]; compound concentration: 200uM -0.82 | [17]; compound concentration: 50uM 0.133 | [17]; compound concentration: 200uM -0.449 | [18]; compound concentration: 50uM -0.415 | [18]; compound concentration: 200uM -0.273 | [19]; compound concentration: 50uM -0.192 | [19]; compound concentration: 200uM -0.595 | [20]; compound concentration: 50uM 0.156 | [20]; compound concentration: 200uM 0.0366

UCHL3 (UniProt P15374)
Sequence of UniProt P15374 (P15374 whole entry): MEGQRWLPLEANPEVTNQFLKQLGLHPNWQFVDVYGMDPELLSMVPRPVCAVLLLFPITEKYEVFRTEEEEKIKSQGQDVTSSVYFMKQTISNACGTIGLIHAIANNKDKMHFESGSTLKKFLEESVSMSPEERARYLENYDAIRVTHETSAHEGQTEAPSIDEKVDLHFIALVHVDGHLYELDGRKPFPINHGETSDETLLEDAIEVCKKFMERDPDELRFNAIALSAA
inactive: [1]; compound concentration: 50uM -0.196 | [1]; compound concentration: 200uM -0.314 | [2]; compound concentration: 50uM -0.297 | [2]; compound concentration: 200uM -0.153 | [3]; compound concentration: 50uM -0.183 | [3]; compound concentration: 200uM -0.417 | [4]; compound concentration: 50uM -0.099 | [4]; compound concentration: 200uM 0.0584 | [5]; compound concentration: 50uM -0.019 | [5]; compound concentration: 200uM -0.018 | [6]; compound concentration: 0.78uM -0.0289 | [6]; compound concentration: 1.56uM 0.0129 | [6]; compound concentration: 3.13uM -0.0693 | [6]; compound concentration: 6.25uM 0.048 | [6]; compound concentration: 12.5uM 0.0678 | [6]; compound concentration: 25uM -0.149 | [6]; compound concentration: 50uM 0.0701 | [6]; compound concentration: 100uM 0.149 | [6]; compound concentration: 200uM -0.0196 | [7]; compound concentration: 0.78uM -0.0917 | [7]; compound concentration: 1.56uM -0.101 | [7]; compound concentration: 3.13uM 0.0215 | [7]; compound concentration: 6.25uM 0.0584 | [7]; compound concentration: 12.5uM -0.0931 | [7]; compound concentration: 25uM -0.0862 | [7]; compound concentration: 50uM -0.186 | [7]; compound concentration: 100uM -0.142 | [7]; compound concentration: 200uM -0.0506 | [8]; compound concentration: 0.78uM -0.0451 | [8]; compound concentration: 1.56uM -0.0987 | [8]; compound concentration: 3.13uM 0.048 | [8]; compound concentration: 6.25uM 0.105 | [8]; compound concentration: 12.5uM -0.0766 | [8]; compound concentration: 25uM -0.0628 | [8]; compound concentration: 50uM -0.0352 | [8]; compound concentration: 100uM -0.00864 | [8]; compound concentration: 200uM -0.0634 | [9]; compound concentration: 50uM 0.093 | [9]; compound concentration: 200uM -0.266 | [10]; compound concentration: 50uM -0.509 | [10]; compound concentration: 200uM -0.431 | [11]; compound concentration: 50uM -0.149 | [11]; compound concentration: 200uM -0.181 | [12]; compound concentration: 50uM -0.479 | [12]; compound concentration: 200uM -0.262 | [13]; compound concentration: 50uM -0.409 | [13]; compound concentration: 200uM -0.314 | [14]; compound concentration: 50uM -0.297 | [14]; compound concentration: 200uM -0.108 | [15]; compound concentration: 50uM -0.15 | [15]; compound concentration: 200uM -0.296 | [16]; compound concentration: 50uM -0.0194 | [16]; compound concentration: 200uM -0.59 | [17]; compound concentration: 50uM -0.0966 | [17]; compound concentration: 200uM -0.705 | [18]; compound concentration: 50uM -0.331 | [18]; compound concentration: 200uM -0.399 | [20]; compound concentration: 50uM -0.0539 | [20]; compound concentration: 200uM -0.088
active: [19]; compound concentration: 50uM -1.73 | [19]; compound concentration: 200uM -4.16
